The source of these data is PubChem BioAssay (Tox21).

Values without a mark were called inactive. Records with an inconclusive call do not appear. Activity calls are given as the source filed them. Unless noted, calls come from the whole dose curve; as a rule, active = well fitted curve in the direction sought with a large enough effect in the repeat runs; inconclusive = weak or mixed curves; inactive = no such curve, though single readings can be large; an effect the other way counts as inactive or inconclusive.

Assay [1] is described as follows: qHTS assay to identify small molecule agonists of the hypoxia (HIF-1) signaling pathway - cell viability counter screen (AID 1224844; calls by dose curve; note: nearly all actives have a fitted effect of over 50% in size). In short, it runs like this:
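CellTiter-Glo luminescence read-out, 30 min RT, taken in the same wells as the beta-lactamase HRE reporter assay; HRE-bla ME-180 cells, 0.5% dialyzed FBS, 17 hr compound treatment at 37C, 5% CO2.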
For orientation: In qHTS, concentration-response curves come from the screen itself.

A short description of assay [2]: qHTS assay to identify small molecule agonists of H2AX (AID 1224845; active = well fitted activation curve with a large enough effect in the signal ratio in the repeat runs, not every such curve was filed as active; the % refers to the signal ratio). The essentials:
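Phospho-H2AX Ser139 measured by HTRF (ex 320 nm; em 665 and 620 nm) after 24 hr antibody incubation. Compounds, 15 concentrations, 0.76% DMSO, were applied to CHO-K1 cells for 3hr at 37C before lysis.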

Assay [3] is described as follows: qHTS assay to identify small molecule agonists of the hypoxia (HIF-1) signaling pathway (AID 1224846; active = well fitted activation curve with a large enough effect in the signal ratio in the repeat runs, not every such curve was filed as active; the % refers to the signal ratio). The essentials:
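Beta-lactamase FRET read-out (CCF4-AM substrate) from ME-180 cells carrying an HRE-driven bla reporter, after 17 hrs compound exposure at 37C/5% CO2. Cells were seeded at 2,000 per well in 0.5% dialyzed FBS medium and preincubated 5 hrs.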

Assay [4] in a line: qHTS assay to identify small molecule agonists of H2AX - cell viability counter screen (AID 1224847; calls by dose curve; note: top concentration of the series differs between compounds; nearly all actives have a fitted effect of over 30% in size). In short, it runs like this:
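Quantitative HTS viability measurement: CHO-K1 wild-type cells in serum (10% FBS) medium, short 3 hr drug exposure at 37C with 0.76% DMSO, CellTiter-Glo luminescent detection.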

Assay [5] in a line: A CellTox Green Cytotoxicity Assay to monitor cytotoxicity in HEK293 cells - 0 hour (AID 1224869). Note: nearly all actives have a fitted effect of over 50% in size. The essentials:
(§1)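 Read-out: fluorescence of a cell-impermeant cyanine dye staining DNA of dead cells, proportional to cytotoxicity. HEK293, 600 cells/well with reagent, compound (23 nL DMSO) added after 5 h; reads at 0, 8, 16, 24, 32, 40 h.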

Assay [6] in a line: qHTS RealTime-Glo MT Cell Viability Assay in HepG2 cells - 40 hour (AID 1224870). Note: nearly all actives have a fitted effect of over 50% in size. In short, it runs like this: (§2)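 Real-time viability: cells seeded at 600 per well together with NanoLuc and cell-permeant prosubstrate, compounds added after 5 h incubation. Luminescence tracked at 0, 8, 16, 24, 32 and 40 h of exposure.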
Assay [7] is described as follows: A CellTox Green Cytotoxicity Assay to monitor cytotoxicity in HEK293 cells - 40 hour (AID 1224871). Note: nearly all actives have a fitted effect of over 45% in size. Note: potency is the fitted concentration of half-maximal effect. In short, it runs like this: as §1
A short description of assay [8]: qHTS RealTime-Glo MT Cell Viability Assay in HepG2 cells - 8 hour (AID 1224873). Note: nearly all actives have a fitted effect of over 55% in size. In short, it runs like this:
as §2

A short description of assay [9]: qHTS RealTime-Glo MT Cell Viability Assay in HEK293 cells - 40 hour (AID 1224874). Note: nearly all actives have a fitted effect of over 50% in size. The note with it: RealTime-Glo luminescence; max response: active compounds read low. In short, it runs like this: (§3)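 Luminescence readout at each listed time point; HEK293, 600 cells/well, RealTime-Glo MT reagent added with cells; compounds pinned (23 nL in DMSO) after 5 h at 37 C; continuous culture at 37 C.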

A short description of assay [10]: A CellTox Green Cytotoxicity Assay to monitor cytotoxicity in HEK293 cells - 24 hour (AID 1224875). Note: nearly all actives have a fitted effect of over 45% in size. In short, it runs like this: as §1
Assay [11] is described as follows: A CellTox Green Cytotoxicity Assay to monitor cytotoxicity in HepG2 cells - 16 hour (AID 1224876). Note: nearly all actives have a fitted effect of over 45% in size. In short, it runs like this: (§4)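 HepG2, 600 cells/well premixed w/ CellTox Green; 5 h settle, 37 C/5% CO2; pintool cpd add (DMSO); 37 C, 40 h; fluorescence read at 0, 8, 16, 24, 32, 40 h.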
Assay [12] in a line: qHTS RealTime-Glo MT Cell Viability Assay in HepG2 cells - 32 hour (AID 1224877). Note: nearly all actives have a fitted effect of over 55% in size. In short, it runs like this:
(§5)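 Real-time, nonlytic viability: 600 HepG2 cells/well mixed with NanoLuc enzyme plus prosubstrate; 5 h settle, compound (DMSO) added by pintool; luminescence monitored over 40 h at 37 C.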

Assay [13] is described as follows: A CellTox Green Cytotoxicity Assay to monitor cytotoxicity in HepG2 cells - 24 hour (AID 1224878). Note: nearly all actives have a fitted effect of over 45% in size. In short, it runs like this:
as §4

Assay [14] can be described thus: A CellTox Green Cytotoxicity Assay to monitor cytotoxicity in HepG2 cells - 40 hour (AID 1224879). Note: nearly all actives have a fitted effect of over 40% in size. In short, it runs like this: as §4
The nature of assay [15]: qHTS RealTime-Glo MT Cell Viability Assay in HEK293 cells - 0 hour (AID 1224880). The essentials:
as §3

Assay [16] is described as follows: qHTS assay to identify small molecule agonists of the estrogen related receptor (ERR) signaling pathway from Tox21 library (AID 1224849; calls by dose curve; note: nearly all actives have a fitted effect of over 15% in size). The note with it: ERR reporter cell line, ONE-Glo luciferase, 18 h; at 92.4 µM (top of the series) unless noted. In short, it runs like this:
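Luminescence readout (ONE-Glo, 30 min RT) after 18 h compound exposure at 37 C of NTP-supplied ERR reporter cells; cells were plated 6 h before compound addition by pin tool.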

A short description of assay [17]: qHTS RealTime-Glo MT Cell Viability Assay in HepG2 cells - 24 hour (AID 1224867). Note: nearly all actives have a fitted effect of over 50% in size. In short, it runs like this: as §5
Assay [18] in a line: qHTS RealTime-Glo MT Cell Viability Assay in HEK293 cells - 32 hour (AID 1224868). In short, it runs like this:
(§6)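 Cells + reagent dispensed (600 cells/well, HEK293) → 5 h at 37 C/5% CO2 → 23 nL compound in DMSO pinned → 40 h at 37 C → luminescence read at 0, 8, 16, 24, 32, 40 h.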

A short description of assay [19]: qHTS RealTime-Glo MT Cell Viability Assay in HEK293 cells - 16 hour (AID 1224872). In short, it runs like this:
as §6
% is set by controls: 0 for no effect and ±100 for the full control effect.

`CC(=O)[O-].CC(=O)[O-].O.O.O.[Pb+2]`: the Potency entry in [1], in assay [2], in assay [3], in [4], in assay [5] and in assay [6] was “inactive” throughout. Besides, the Potency result in [7], in [8], in assay [10], in assay [11], in assay [12] and in assay [13] was “inactive” throughout. Moreover, the Potency result in assay [14] and in assay [15] was “inactive” throughout. The max response in assay [9] is -1.15%.
Consider `CNC(=O)Oc1cc(C)cc(C(C)C)c1`, for which the Potency result in [1], in [2], in assay [3], in assay [17], in assay [18] and in [5] was “inactive” throughout. For the same compound, the Potency entry in assay [6], in assay [7], in assay [19], in assay [8], in assay [10] and in assay [11] was “inactive” throughout. Moreover, the Potency entry in assay [12] and in assay [14] was “inactive” in each case. For the same compound, the activity change, positive = activation in [16] was 10.3%. Besides, in assay [9], the max response is 5.9%.
As to `CC(=O)[O-].CC(=O)[O-].CC(=O)[O-].[Cr+3]`, the Potency entry in [1], in [2], in assay [3], in assay [4], in assay [17] and in [18] was “inactive” each time. Besides, the Potency result in assay [6], in assay [7], in [19], in [8], in [10] and in assay [11] was “inactive” throughout. The Potency result in assay [12], in [14] and in [15] was “inactive” each time. Besides, the max response in assay [9] was -0.681%.
In the case of `CCCCn1cc[n+](C)c1` (tested in a mixture with another compound), the Potency result in assay [1], in assay [2], in [3], in [4], in assay [18] and in assay [5] was “inactive” in each case. The Potency result in assay [6], in assay [7], in assay [19], in assay [8], in [10] and in assay [11] was “inactive” in each case. Moreover, the Potency entry in [12], in assay [13], in [14] and in assay [15] was “inactive” throughout. Moreover, the max response in [9] was 0.0469%.
Consider `COc1ccc2[nH]cc(CCN(C(C)C)C(C)C)c2c1`, for which the Potency result in assay [1], in assay [2], in [3], in assay [4], in assay [18] and in [6] was “inactive” each time. Besides, the Potency entry in assay [7], in [19], in [8], in [10], in [11] and in assay [13] was “inactive” throughout. The Potency result in assay [15] is “inactive”. Further, the max response in [9] was -12%.
Turning to `NC(=O)C(Cl)Cl`, the Potency entry in assay [1], in assay [2], in assay [3], in [4], in assay [17] and in assay [18] was “inactive” throughout. In addition, the Potency result in assay [6], in assay [7], in [19], in assay [8], in assay [10] and in assay [11] was “inactive” each time. In addition, the Potency result in assay [12] and in assay [14] was “inactive” throughout. Moreover, the max response in assay [9] was 3.34%.
For the compound `C=CCBr`, the Potency result in assay [1], in assay [2], in assay [3], in [4], in assay [18] and in assay [5] was “inactive” throughout. The Potency result in [6], in [7], in [19], in [8], in [10] and in assay [11] was “inactive” each time. Moreover, the Potency entry in assay [12] and in assay [14] was “inactive” each time. Further, the max response in assay [9] is 0.528%.
Consider `OCC(Br)CBr` (configuration not stated), for which the Potency entry in assay [1], in assay [2], in assay [3], in assay [4], in assay [17] and in assay [18] was “inactive” in each case. In addition, the Potency result in assay [6], in assay [7], in assay [19], in assay [8], in assay [10] and in assay [11] was “inactive” each time. Further, the Potency result in assay [12], in assay [14] and in assay [15] was “inactive” in each case. Moreover, the max response in assay [9] is -11.1%.
For `Cc1ccc(C)c2ccccc12`, the Potency result in assay [1], in [2], in assay [3], in [4], in [17] and in [18] was “inactive” in each case. Moreover, the Potency result in [5], in [6], in assay [19], in assay [8], in assay [11] and in assay [12] was “inactive” throughout. The Potency result in assay [13] and in assay [14] was “inactive” in each case. The Potency in assay [7] is 38.9 µM (active). For the same compound, the max response in [9] is -14.8%.
For `[Cl-].[Cl-].[Sn+2]`, the Potency result in assay [1], in assay [2], in assay [3], in assay [4], in assay [17] and in assay [5] was “inactive” each time. The Potency result in [6], in assay [7], in [19], in assay [8], in assay [10] and in assay [11] was “inactive” in each case. Further, the Potency entry in [12], in assay [13], in assay [14] and in assay [15] was “inactive” throughout.
In the case of `Clc1c(Cl)c(Cl)c(Cl)c(Cl)c1Cl`, the activity change, negative = cytotoxicity in [1] was 4.74% [at 6.97 µM]; in assay [4], -1.8% [at 14 µM]; in assay [17] it was -0.564% [at 6.97 µM]; in [19], 3.93% [at 6.97 µM]; in [15], 2.6% [at 6.97 µM]. Besides, the activation (H2AX phosphorylation) in assay [2] is -0.165% [at 14 µM]. The activation in assay [3] is -0.723% [at 7.01 µM]. The activity change, negative = cytotoxic in [18] was 0.699% [at 6.97 µM]; in assay [6], 0.985% [at 6.97 µM]; in [12], 0.7% [at 6.97 µM]. Also, the cytotoxicity increase in assay [7] was -20.6% [at 6.97 µM]; in [11], 0.26% [at 6.97 µM]; in assay [14], -0.205% [at 6.97 µM]. In assay [8], the viability change, negative = cytotoxic was 1.69% [at 6.97 µM]. In addition, the max response in assay [9] was 8.77%. In [10], the activity change is -16.1% [at 6.97 µM, active compounds read high]. Moreover, the cytotoxicity in assay [13] is 0.224% [at 6.97 µM].
As for `CNC(=O)CSP(=O)(OC)OC`, the Potency entry in [1], in [2], in [3], in assay [4], in assay [17] and in assay [18] was “inactive” throughout. Further, the Potency result in [5], in [6], in assay [7], in [19], in assay [8] and in assay [11] was “inactive” throughout. Further, the Potency entry in assay [13], in assay [14] and in [15] was “inactive” in each case. Besides, in [9], the max response was 5.27%.
In the case of `Nc1c(Cl)c(Cl)c(Cl)c(Cl)c1Cl`, the Potency entry in [1], in assay [2], in assay [3], in assay [4], in [17] and in [18] was “inactive” each time. Further, the Potency result in [5], in assay [6], in assay [7], in assay [19], in [8] and in [10] was “inactive” in each case. Moreover, the Potency result in [12] and in [15] was “inactive” in each case. In addition, in [9], the max response was -2.22%.
As to `CC(C)=CCN1CC[C@@]2(C)c3cc(O)ccc3C[C@@H]1[C@@H]2C`, the Potency entry in [1], in assay [2], in assay [3], in assay [4], in [17] and in assay [5] was “inactive” in each case. Moreover, the Potency result in assay [6], in [7], in assay [8], in assay [10], in [11] and in assay [12] was “inactive” throughout. In [13], the Potency result was “inactive”.
